Screens (PubChem BioAssay)
Sampled rows, rich in hits. Any-hit rate of the full collection: about 2.4%.
HSF1 inh: HSF1 inhibition; NIH3T3-HGL HSE-luciferase, MG132-induced, luminescence 8 h; hits give low values; activity change, negative = inhibition, % at 7.5 µM (by protocol); 300,000 compounds, 0.77% hits; AID 2098;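 active = more than half of replicate wells show activity change below -50%, luminescence cut by over half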;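 also: luciferase reports HSF-1 transcriptional activity via heat shock element; 0% = median of DMSO wells and -100% = zero luminescence signal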
TLR9-MyD88 block: TLR9-MyD88 interaction inhibition | CHO BLA complementation TLR9-MyD88, CCF4 FRET ratio | inhibition, % at 4.98 µM | 340,000 compounds, 0.21% hits | AID 504734;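 active = inhibition above the mean over all tested compounds plus 3 SD, cut at about 21% in these data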;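 also: 0% = DMSO only wells and 100% = clavulanate BLA inhibitor control wells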
TLR4 MyD88 comp: TLR4-MyD88 interaction inhibition in cells | AID 861 | O00206+Q99836 | inhibition, % at 8.4 µM | HeLa CL3-4 TLR4/MyD88 BLA complementation, FRET ratio | 200,000 compounds, 0.18% hits; in the data active = inhibition above about 25%;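 also: 0% = vehicle and 100% = reference inhibitor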
HSF-1 act: increases HSF-1 driven luciferase reporter signal; activation, % at 9 µM; NIH3T3-HGL HSF-1 luciferase reporter, MG132, 8 h; 100% = twice DMSO control signal; 300,000 compounds, 1.7% hits; AID 504408;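 active = mean replicate activation of at least 50% with a set share of replicates each reaching 50%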;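 also: 0% = median of the neutral control wells and 100% = twice that signal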
NOD2-RIPK2 inh: inhibitors of human NOD2-RIPK2 interaction. O43353. CHO BLA complementation NOD2-RIPK2, CCF4 ratio. inhibition, % at 4.98 µM. 360,000 compounds, 0.38% hits. AID 624267; in the data active = inhibition above about 21%;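 also: 0% = vehicle only and 100% = reference blocker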
An asterisk follows results filed as active; ? = inconclusive; / = no result given.

SMILES | HSF1 inh | TLR9-MyD88 block | TLR4 MyD88 comp | HSF-1 act | NOD2-RIPK2 inh
O=C(NCCN1Cc2ccccc2C1=O)c1cccs1 | 42 | 3 | 4 | 62* | -4
COc1ccc(NC(=O)C2(C)CCN2C(=O)C(C)C)cc1F (stereo not drawn) | / | / | / | / | -11
C/C(N)=C(/C#N)C(=O)CSc1nnc(Nc2cccc(C)c2)s1 | 30 | -6 | -11 | 56* | -5
Cc1ccc(Cl)c2c1=NC(=O)C=2c1[nH]c(=S)[nH]c1O | 58 | -9 | -7 | 126* | -2
Cc1ccc(C2=NOC(=O)/C2=C\C=C\c2ccccc2)cc1 | 77 | 5 | 18 | 133* | 7
CCC1(C)Cc2c(sc(NC(=S)NC(=O)c3ccccc3)c2C#N)CO1 (stereo not drawn) | 7 | -3 | -11 | 8 | -9
Cc1cc(NC(=O)CSc2nc3ccccc3cc2C#N)no1 | 23 | -4 | / | ? | -7
O=C(COc1ccccc1)Nc1cccc(-c2nnc(-c3ccccc3)o2)c1 | 19 | 6 | / | 36 | -6
CCCN1Cc2cccc(C(=O)N3CCN(c4ccccc4)CC3)c2C1=O | 1 | -4 | 1 | -6 | -6
O=C(NC1CCCC1)C(c1ccncc1)N(Cc1ccccc1)C(=O)c1ccc(-c2ccccc2)[nH]1 (stereo not drawn) | 44 | -4 | 4 | 73* | 1
O=C(Nc1nc(-c2cccs2)c(-c2cccs2)s1)C1(c2ccccc2)CC1 | 1 | -2 | 8 | 4 | 3
CCN(CC)c1ccc2nc3c4ccccc4c(=O)cc-3oc2c1 | -63* | / | / | -68 | /
CC(=O)NCCC(=O)Nc1nc(-c2cccs2)c(-c2cccs2)s1 | 133 | -3 | -3 | 182* | -1
CCc1ccc(OCC(=O)N/N=C(\C)c2ccccc2OC(F)F)cc1 | -1 | -16 | -10 | -10 | -2
Cc1ccc(/C=N\NC(=O)CC(=O)NCCc2ccccc2)cc1 | -4 | -2 | / | -1 | -4
O=C(c1ccccc1)c1coc(-c2ccccc2)c1 | / | -17 | / | / | -6
O=C(CBr)c1ccc([N+](=O)[O-])c(CS(=O)(=O)c2ccc(Cl)cc2)c1 | 53 | 2 | / | 60* | 6
O=C(COC(=O)c1ccc(-c2nnc(-c3ccccc3)o2)cc1)c1ccccc1 | 39 | -5 | 1 | 51* | -5
COc1ccc(/C=N/n2c(-c3cc(C)[nH]n3)n[nH]c2=S)cc1OC | -74* | / | / | -79 | 2
Cc1ccc(/C=[N+](\[O-])c2ccc(N(C)C)cc2)c2nsnc12 | -57* | 2 | 0 | -61 | 1
Cc1nn(C)cc1/C=C/C(=O)c1ccccc1 | 4 | -13 | 16 | 25 | 0
Cc1ccc(-n2cnc3sc(C)c(C)c3c2=O)cc1 | 23 | -8 | 3 | 59* | -1
O=C(NCc1cccnc1)c1ccc([N+](=O)[O-])o1 | 29 | -4 | 1 | 70* | -1
Cc1nnc(SCC(=O)NCC2COc3ccccc3O2)s1 (stereo not drawn) | / | -3 | / | / | -13
O=C(CCC1CCCCC1)Nc1ccccc1O | 45 | 0 | -19 | 59* | -10
CCOC(=O)c1c(/N=C/C2=C(O)CCCC2=O)sc2c1CCCC2 | -14 | / | / | -23 | 1
Cc1nc2c(ncn2-c2ccccc2)c(=O)n1NC(=O)CN1CCOCC1 | -57* | -3 | / | -64 | -5
Cc1cc(C)cc(C(=O)O/N=C(\N)c2ccc(Br)cc2)c1 | 8 | 9 | -1 | 23 | 6
